# Compound activity: PubChem, several laboratories
# Mtb bLac sens – beta-lactam sensitization of Mtb H37Rv, H37Rv | 0.27% of 330,000 active | M. tuberculosis H37Rv growth with meropenem, percent inhibition | inhibition, % at 25 µM; call rule not given here;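 also: growth measured after seven days incubation then overnight dye step; 0% = bacteria only wells and 100% = bacteria with antibiotic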
# Rv3671c protease – Rv3671c serine protease inhibitors, primary screen, biochemical, fluorescence polarization, M. tuberculosis H37Rv; AID 2606, 2010; inhibition, % at 5.96 µM; P9WHR9; 0.048% of 320,000 active; in the data active = inhibition above about 38%;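 also: extracellular domain of Rv3671c used as enzyme; 0% = enzyme with DMSO and 100% = no enzyme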
# GDH-TPI counter-1 – GDH-TPI coupling enzyme inhibitors, primary screen, artefact control for M. tuberculosis FBA inhibitor project, biochemical, absorbance, full deck; inhibition, % at 4.8 µM; GDH-TPI coupled enzyme counterscreen, NADH absorbance; 1.2% of 360,000 active; in the data active = inhibition above about 30%;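 also: 0% = DMSO wells and 100% = wells lacking the enzyme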
# Mtb UGM inh – M. tuberculosis UGM enzyme inhibitors, primary screen, biochemical, fluorescence polarization, single point. UDP-galactopyranose mutase (Mycobacterium tuberculosis (strain ATCC 25618 / H37Rv)), …. purified UGM, fluorescence polarization probe displacement. inhibition, % at 10 µM. 0.06% of 320,000 active. AID 504406, 2011; in the data active = inhibition above about 10%, passing the limit was not always enough
# FadD28 FP inh – inhibitors of FadD28 bisubstrate probe binding, primary screen, biochemical, fluorescence polarization, single point | inhibition, % at 12.5 µM | 0.22% of 360,000 active | Mycobacterium tuberculosis FadD28 fatty-acid-AMP ligase; in the data active = inhibition above about 8.5%, passing the limit was not always enough
# Mtb FBA inh – Mtb FBA enzyme inhibitors, primary screen, biochemical, fluorescence, strain H37Rv. Fructose-bisphosphate aldolase (Mycobacterium tuberculosis (strain ATCC 25618 / H37Rv)), …. purified M. tuberculosis FBA, fluorescence read-out. inhibition, % at 1 µM. 2.3% of 360,000 active;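 also: 0% = vehicle and 100% = reference inhibitor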
# Target sequence (P9WQA3 whole entry, looked up): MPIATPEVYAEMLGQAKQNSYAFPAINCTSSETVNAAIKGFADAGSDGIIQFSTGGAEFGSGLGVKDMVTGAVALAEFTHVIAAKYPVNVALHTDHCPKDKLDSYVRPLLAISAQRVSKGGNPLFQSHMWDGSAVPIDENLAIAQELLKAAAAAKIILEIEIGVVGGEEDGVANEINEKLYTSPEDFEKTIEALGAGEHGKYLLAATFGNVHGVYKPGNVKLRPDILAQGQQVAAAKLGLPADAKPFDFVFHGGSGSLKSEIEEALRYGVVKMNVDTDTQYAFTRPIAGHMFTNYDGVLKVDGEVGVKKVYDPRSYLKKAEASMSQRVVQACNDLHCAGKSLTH
# Mtb FBA inh conf – M. tuberculosis aldolase blockers, biochemical, fluorescence, strain H37Rv, confirmation; shares compounds with Mtb FBA inh; purified M. tuberculosis FBA, fluorescence read-out; inhibition, % at 1 µM; 78% of 5,600 active; AID 651616, 2012;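 also: 0% = vehicle wells and 100% = reference inhibitor wells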
# GDH-TPI counter-2 – GDH-TPI coupling enzyme inhibitors, artefact control for M. tuberculosis FBA inhibitor project, biochemical, fluorescence, high throughput | shares compounds with Mtb FBA inh | GDH-TPI coupled enzyme counterscreen | inhibition, % at 1 µM | 81% of 5,600 active; in the data active = inhibition above about 10%
# GDH-TPI dose – GDH-TPI coupling enzyme inhibitors, dose response, artefact control for M. tuberculosis FBA inhibitor project, biochemical, fluorescence, IC50; GDH-TPI coupled enzyme assay, artifact counterscreen; 79% of 170 active; IC50, µM; shares compounds with Mtb FBA inh; call rule not given here
# Starred values were filed as active, the others as inactive; ? = inconclusive; nt = not tested or not shown; + = active, no number. Most compounds without a hit are left out; they make up all but 3.7% or so of the library. Rule as the data show it, unless noted: active = inhibition above about 27%; inactive = the rest.
SMILES,Mtb bLac sens,Rv3671c protease,GDH-TPI counter-1,Mtb UGM inh,FadD28 FP inh,Mtb FBA inh,Mtb FBA inh conf,GDH-TPI counter-2,others
CCCCn1c(NC(=O)c2ccco2)c(S(=O)(=O)c2ccc(C)cc2)c2nc3ccccc3nc21,nt,nt,23,nt,-1,96*,73*,47*,
Cc1ccc(C)c(Oc2coc3cc(O)ccc3c2=O)c1,-7,-5,20,1,-1,38*,128*,104*,
CCc1cccc2c(C(=O)CSc3nncn3-c3ccccc3OC)c[nH]c12,?,-1,12,-3,-2,2,nt,nt,
O=C(CSc1ccc(Br)cc1)NC1CCS(=O)(=O)C1 (stereo unspecified),-7,-2,11,4,-2,3,nt,nt,
Nc1nccnc1C(=O)OCC(=O)NC1CCCc2ccccc21 (stereo unspecified),-5,1,5,1,-3,95*,110*,97*,
O=C(CN1C(=O)c2cccc3cccc(c23)C1=O)N1CCOCC1,3,2,0,1,-3,29*,46*,39*,
CCOC(=O)C1=C(C)NC(C)=C(C(=O)OC)C1c1cccc(Cl)c1Cl (stereo unspecified),3,2,9,0,-2,41*,11,3,GDH-TPI dose=>10
CC(=NNC(=O)c1ccncc1)c1ccccc1O,nt,nt,17,nt,-1,0,nt,nt,
CC(=O)OC[C@H]1O[C@@H](Sc2cccc3cccnc23)[C@H](OC(C)=O)[C@@H](OC(C)=O)[C@@H]1OC(C)=O,?,-3,10,1,-2,28*,57*,60*,
O=C(COc1ccc2ccc(=O)oc2c1)N1CCN(c2ccccc2)CC1,3,10,26,-2,-3,27*,78*,53*,
COCCNc1oc(-c2ccccc2Cl)nc1C#N,-2,10,15,-5,-3,9,nt,nt,
O=C(O)c1ccccc1C(=O)c1cccc2c(Br)cccc12,nt,nt,17,nt,-1,2,nt,nt,
Cc1csc2ncc(C(=O)NCCc3ccccc3)c(=O)n12,-6,6,29,2,-3,52*,122*,104*,
COC(=O)Cc1ccc(OCc2ccc(Cl)nc2)cc1,-5,-5,-5,-1,-1,53*,148*,102*,
N#Cc1nc(-c2ccccc2Cl)oc1N1CCCCC1,21,4,23,-2,-2,19,nt,nt,
COc1cccc2[nH]c(C(=O)NC(C)c3ccccc3)cc12 (stereo unspecified),2,-4,-6,0,-3,50*,156*,117*,
CCOC(=O)N1CCN(C(=O)c2ccc3nc(-c4ccccc4)c(-c4ccccc4)nc3c2)CC1,62,-1,25,-2,0,35*,99*,67*,
COc1ccc2c(COC(=O)CNS(=O)(=O)c3ccc(C)c(C)c3)cc(=O)oc2c1,-13,-8,11,-1,-1,73*,31*,28*,
CCOC(=O)c1[nH]c2ccc(OCC)cc2c1NC(=O)CN1CCCC(C)C1 (stereo unspecified),1,0,8,3,-2,38*,49*,47*,
COC(=O)c1cn(-c2ccccc2)nc1-c1ccccc1,0,-5,-8,-3,2,36*,73*,56*,
Oc1ccccc1C=NN=Cc1ccccc1Cl,nt,nt,10,nt,-1,6,nt,nt,
CC1(C(=O)NS(=O)(=O)Cc2cccc(Cl)c2)CCN1C(=O)CCc1cccs1 (stereo unspecified),nt,nt,1,nt,-1,2,nt,nt,
Cc1ccc(-c2nc3ccccc3nc2NN)cc1,-8,-7,9,1,-2,31*,14,9,GDH-TPI dose=>10
Cc1c(C(=O)N2CCOCC2)c(S(=O)(=O)Nc2ccc(C(C)C)cc2)c(C)n1C,-5,0,3,-2,-5,-4,nt,nt,
NC(=O)c1cc2c(s1)-c1cc(Cl)ccc1SC2,76,-9,-3,-1,-2,1,nt,nt,
SMILES,Mtb bLac sens,Rv3671c protease,GDH-TPI counter-1,Mtb UGM inh,FadD28 FP inh,Mtb FBA inh,Mtb FBA inh conf,GDH-TPI counter-2,others
Cc1c(C(=O)NC2CCCCC2C)oc2ccccc12 (stereo unspecified),10,-3,-8,-1,-2,-3,nt,nt,
O=C(Cc1ccc(Cl)cc1)Nc1ccc2c(c1)C(=O)NC2=O,4,3,5,-1,0,60*,51*,35*,
COc1ccccc1N1C(=O)NC(=O)/C(=C/c2ccc3c4c(cccc24)CC3)C1=O,3,-4,18,-1,1,38*,18,-6,GDH-TPI dose=3.9*
CC(=O)N1CC=C2C(C#N)=C(N)C(C#N)(C#N)[C@H](c3ccoc3)[C@H]2C1,5,2,12,3,1,13,nt,nt,
CCCOP(=O)(OCCC)c1nc(-c2ccccc2)oc1NCc1ccccc1,-3,5,12,-2,0,57*,1,-1,
COc1ccccc1NC(=O)COC(=O)Cn1cnc2c1c(=O)n(C)c(=O)n2C,-6,-18,5,3,nt,-4,nt,nt,
CN1Cc2c(N3CCOCC3)nc3sc(C#N)c(N)c3c2CC1(C)C,5,-2,6,-2,-2,78*,14,-5,GDH-TPI dose=1.8*
CSc1nc(N)n2nccc2n1,nt,nt,nt,nt,-1,-1,nt,nt,
O=C1OCC2=C1C(c1ccc(F)cc1)c1cc3c(cc1N2)OCO3 (stereo unspecified),nt,nt,7,nt,-2,27*,133*,142*,
Cc1ccc2c(C)cc[n+](CCCS(=O)(=O)[O-])c2c1,-4,-9,13,-2,-1,43*,13,5,GDH-TPI dose=>10
CC(=O)Oc1ccc(C(=O)Nc2ccc3c(c2)C(=O)N(CCC(=O)O)C3=O)cc1,-10,4,23,3,-4,47*,132*,110*,
Cn1nc(C(=O)NCCN2CCOCC2)c2ccccc2c1=O,-4,3,1,2,0,0,nt,nt,
COC(=O)[C@]1(C)N[C@H](c2ccc(-c3ccc(OC)cc3)cc2)[C@@H]2C(=O)N(C)C(=O)[C@@H]21,-3,-4,13,-3,-1,16,nt,nt,
CCc1cc(=O)oc2cc(C)cc(OCC(=O)C(C)(C)C)c12,6,-1,14,0,-1,65*,126*,106*,
Cc1ccc2[nH]c(=O)c3cc(C(=O)N(CCCOC(C)C)Cc4ccco4)sc3c2c1,-11,-11,12,0,-2,28*,22,11*,
CN(C)c1nc(N)c(C#N)c(C#N)c1C#N,nt,nt,12,nt,0,2,nt,nt,
